Assay outcomes as filed in PubChem BioAssay.
CYP2C9 inh: blockers of cytochrome P450 2C9 activity – biochemical, luminescence, ADME assay, primary screen | P11712 | 96,000 tested, 20% active | CYP2C9 Supersomes, luciferin-H conversion | inhibition, % at 5 µM;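 active means blocking of liver enzyme CYP2C9 beyond about 50% at 5 µM, limit read from the data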
CYP2C9 act: human CYP2C9 activators, primary screen, biochemical, luminescence; activation factor at 5 µM; recombinant CYP2C9, luciferin-H conversion; stronger effect = higher value; factor 1 = untreated enzyme, 0 = blocked; 96,000 tested, 1.4% active;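 active means activation factor of 2 or more for CYP2C9 at a 5 µM dose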;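 further: 0 = sulfaphenazole-blocked wells and 1 = vehicle-only wells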
CYP2C19 activ: human CYP2C19 activators, primary screen, biochemical, luminescence. Cytochrome P450 2C19 (Homo sapiens), P33261. recombinant CYP2C19, luciferin-H EGE luminescence; stronger effect = higher value; 0 = fully inhibited enzyme, 1 = untreated enzyme. activation factor at 5 µM. 96,000 tested, under 10 active;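 active means activation factor of at least 2 at 5 µM in the primary screen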;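 further: 0 = wells with 2.5 mM tranylcypromine and 1 = vehicle-only wells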
Target sequence (P33261 whole entry, looked up): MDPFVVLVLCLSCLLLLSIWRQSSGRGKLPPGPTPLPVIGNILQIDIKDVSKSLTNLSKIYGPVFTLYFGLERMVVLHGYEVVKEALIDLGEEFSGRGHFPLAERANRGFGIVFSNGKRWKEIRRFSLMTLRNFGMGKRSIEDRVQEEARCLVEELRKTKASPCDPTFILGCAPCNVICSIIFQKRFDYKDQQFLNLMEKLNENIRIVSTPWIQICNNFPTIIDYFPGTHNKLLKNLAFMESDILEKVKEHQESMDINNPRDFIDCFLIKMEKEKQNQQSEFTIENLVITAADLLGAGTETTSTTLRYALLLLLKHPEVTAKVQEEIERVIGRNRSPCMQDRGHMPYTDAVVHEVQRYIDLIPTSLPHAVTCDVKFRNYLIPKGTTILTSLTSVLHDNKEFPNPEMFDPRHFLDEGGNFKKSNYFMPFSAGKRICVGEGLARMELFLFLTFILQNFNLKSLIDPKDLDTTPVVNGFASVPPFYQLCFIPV
CYP2C19 inh: blockers of cytochrome P450 2C19 activity – biochemical, luminescence, ADME assay, primary screen. 96,000 tested, 21% active. CYP2C19 Supersomes, luciferin-H EGE luminescence, 30 min. AID 778, 2007. P33261. inhibition, % at 5 µM;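 active means CYP2C19 inhibition above a set limit at 5 µM in the primary screen, cut at about 50% in these data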;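 further: plate controls were negative control wells for no effect and 2.5 mM tranylcypromine positive control for full effect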
Measles CPE: compounds protecting cells from measles virus cytopathic effect, primary screen, measles RdRp inhibitor project, single point, MLSMR library, absorbance; Measles virus-infected cells, CPE protection; AID 841, 2007; protection (pct of control), % at 4 µM; 140,000 tested, 1.5% active; in the data active means protection mostly above about 24%, no sharp cut-off; inactive means mostly below about 26%
* = called active by the depositor; . = not tested or not shown. An excerpt weighted towards active compounds, which were near 22% of everything screened.

SMILES	CYP2C9 inh	CYP2C9 act	CYP2C19 activ	CYP2C19 inh	Measles CPE
CC(=O)c1ccc(Oc2cc(-c3ccccc3)nc(-c3ccccc3)n2)cc1	.	.	.	.	9
O=C(C1CC1)N(CCN(Cc1ccccc1)C(=O)C1CC1)Cc1ccccc1	28	0.7	0.5	54*	5
N#Cc1c(C(F)(F)F)cc(C2CC2)nc1N1CCCC1	-18	1.2	1.1	-9	9
CC1CCCN(C2=NC(=O)/C(=C/c3cn(-c4ccccc4)nc3-c3cccc(S(=O)(=O)N(C)C)c3)S2)C1 (stereo not drawn)	65*	0.3	0.6	37	2
CC(C)(C)c1cc(C(c2cccnc2)N2CCN(CCO)CC2)cc(C(C)(C)C)c1O (stereo not drawn)	96*	0	0.2	80*	5
CSc1ccc(S(=O)(=O)Nc2ccc3c4c(cccc24)CC3)cc1	-45	1.5	0	98*	5
CCN(CC)C(=O)c1n[nH]c(=O)c2ccccc12	-23	1.2	1.3	-26	3
COC(=O)c1c(C)n(-c2ccc(OC)cc2)c2ccc(O)cc12	67*	0.3	0.2	79*	6
Cc1csc(SCC(=O)NC(=O)NCc2ccccc2)n1	16	0.8	0.7	28	25
COc1ccc(-c2nc(C#N)c(NCCCN(C)C)o2)cc1OC	-1	1	1	-2	15
Cc1cc(C(=O)CN(Cc2ccc(F)cc2)S(=O)(=O)c2ccc3c(c2)OCCO3)c(C)n1C	66*	0.3	0.4	60*	17
CC(=O)Nc1ccc(NC2=CC(=O)CC(C)(C)C2)cc1	23	0.8	1.1	-8	9
Cc1ccc(S(=O)(=O)N2CCCC2C(=O)Oc2ccccc2)cc1 (stereo not drawn)	-10	1.1	0.2	75*	21
CCCc1cc(=O)n2c([nH]c3ccccc32)c1C#N	56*	0.4	1	-2	5
C=CCNCCOCCOc1ccc(C)cc1[N+](=O)[O-]	-3	1	1	0	25
CCOC(=O)c1ccccc1NC(=O)Cn1c(-c2nonc2N)nc2ccccc21	92*	0.1	0.2	76*	10
CCOc1ccc(C2C=C(c3ccccc3)Nc3ncnn32)cc1 (stereo not drawn)	30	0.7	1	4	4
Cc1ccc(C(=O)N/C(=C\c2ccc(-c3ccc([N+](=O)[O-])cc3)o2)C(=O)NC2CCS(=O)(=O)C2)cc1 (stereo not drawn)	.	.	.	.	8
CC1=CC(C)(C)N2C(=O)C3(C(C#N)=C(N)Oc4cc(O)ccc43)c3c(C)c(C)cc1c32 (stereo not drawn)	94*	0.1	0.1	89*	34
CCOC(=O)c1cc(-c2nnc(SCC(=O)Nc3ccc(F)cc3)o2)c(C)nc1C	51*	0.5	0.8	20	4
COc1ccc(NC(=O)CCN2CCC(C)CC2)cc1	7	0.9	0.9	8	11
O=C(NCCCn1ccnc1)c1cn(-c2ccccc2)nc1-c1ccc(F)cc1	100*	0	0	96*	18
CC1=CC(C)(C)N2C(=O)C3(C(C#N)=C(N)OC4=C3C(=O)CCC4)c3c(C)c(C)cc1c32 (stereo not drawn)	13	0.9	1.1	-9	4
COc1ccc(-c2ccc(-c3noc(-c4ccccc4F)n3)c(OC)n2)cc1	8	0.9	1	1	4
CCOc1ccc(N(CC(=O)NCc2ccccc2)S(C)(=O)=O)cc1	40	0.6	0.5	50*	10
SMILES	CYP2C9 inh	CYP2C9 act	CYP2C19 activ	CYP2C19 inh	Measles CPE
Cc1cc(C(=O)CN2C(=O)NC3(CCCc4ccccc43)C2=O)c(C)n1Cc1ccccc1 (stereo not drawn)	71*	0.3	0.4	56*	2
Cc1ccc(SCCNC(=O)/C=C/c2ccc(Cl)cc2)cc1	.	.	.	.	6
COC(=O)c1ccccc1NC(=O)C1CC(c2ccc(F)cc2)=NO1 (stereo not drawn)	-50	1.5	0.7	34	18
CCc1ccc(/C=C/C(=O)c2ccc(S(=O)(=O)N(C)C)cc2)cc1	.	.	.	.	6
CN(C)S(=O)(=O)N1CCN(c2ccc(Cl)cc2)CC1	30	0.7	0.4	63*	3
COc1ccc(-c2cc(C(=O)N3CCN(c4ccccn4)CC3)c3ccccc3n2)cc1	77*	0.2	0.4	59*	9
Cc1nn2c(-n3ccnc3C)c3c(nc2c1-c1ccccc1)CCC3	62*	0.4	0.1	90*	6
Cc1nn(Cc2ccc(Cl)c(Cl)c2)c(C)c1NC(=O)c1noc2c1CCCCC2	6	0.9	0.9	6	11
Cn1c(=O)oc2cc(S(=O)(=O)N3CCCC(C(=O)N4CCc5ccccc5C4)C3)ccc21 (stereo not drawn)	48	0.5	0.1	91*	3
